BoNT-A LC inh2 = BoNT A light chain protease inhibition; AID 588499; multiplex microsphere protease substrate cleavage, flow cytometry; inhibition, % at 10 µM; 360,000 tested, 0.17% active; further: plate controls were buffer without enzyme for full effect and enzyme alone for no effect
BoNT F protease = BoNT F light chain protease inhibition; 360,000 tested, 0.22% active; AID 588497; inhibition, % at 10 µM; Multiplex microsphere protease cleavage assay, flow cytometry; in the data active means inhibition above about 35%, passing the limit was not always enough; inconclusive means no clear call, values can overlap the other calls; further: plate controls were buffer without enzyme for full effect and enzyme alone for no effect
Anthrax LF prot = anthrax lethal factor protease inhibition. P15917. multiplex microsphere protease cleavage assay, LF. inhibition, % at 10 µM. 360,000 tested, 0.12% active. AID 588501; further: plate controls were buffer without enzyme for full effect and enzyme alone for no effect
Target sequence (P15917 whole entry, looked up): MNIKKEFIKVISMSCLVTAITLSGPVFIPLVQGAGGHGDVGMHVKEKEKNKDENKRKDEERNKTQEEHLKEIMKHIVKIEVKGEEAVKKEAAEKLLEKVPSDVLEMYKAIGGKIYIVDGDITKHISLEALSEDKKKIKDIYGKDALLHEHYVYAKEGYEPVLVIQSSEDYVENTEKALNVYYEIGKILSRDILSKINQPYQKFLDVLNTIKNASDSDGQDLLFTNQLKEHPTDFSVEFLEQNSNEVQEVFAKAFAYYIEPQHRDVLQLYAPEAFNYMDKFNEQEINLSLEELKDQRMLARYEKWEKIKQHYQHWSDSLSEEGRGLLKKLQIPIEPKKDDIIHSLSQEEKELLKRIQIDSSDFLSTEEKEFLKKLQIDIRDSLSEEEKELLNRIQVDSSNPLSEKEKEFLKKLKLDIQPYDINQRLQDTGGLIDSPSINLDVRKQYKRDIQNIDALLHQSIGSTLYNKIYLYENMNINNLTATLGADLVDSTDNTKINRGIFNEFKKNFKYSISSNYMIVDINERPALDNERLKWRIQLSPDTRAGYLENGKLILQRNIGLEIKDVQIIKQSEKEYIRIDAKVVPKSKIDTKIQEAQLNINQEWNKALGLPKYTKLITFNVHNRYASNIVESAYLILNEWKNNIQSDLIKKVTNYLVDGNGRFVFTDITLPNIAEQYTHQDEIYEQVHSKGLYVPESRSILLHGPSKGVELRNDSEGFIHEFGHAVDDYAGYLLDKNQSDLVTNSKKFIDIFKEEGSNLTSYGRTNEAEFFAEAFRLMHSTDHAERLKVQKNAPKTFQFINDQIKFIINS
Autofluor counter = counter-screen for toxin protease inhibitors: compound fluorescence; compound autofluorescence counterscreen, microsphere flow cytometry; stronger effect = higher value; fluorescence intensity (concentration not given with the values); 360,000 tested, 3.1% active; AID 624483; in the data active means fluorescence intensity above about 16000; inconclusive means no clear call, values can overlap the other calls
BoNT-A LC CP1 = BoNT/A light chain protease inhibition; shares compounds with BoNT F protease; multiplex microsphere protease assay, flow cytometry; inhibition, % at 10 µM; 720 tested, 3% active; AID 602139; in the data active means inhibition above about 32%
BoNTF LC inh 1 = blocks botulinum neurotoxin F light chain protease; multiplex microsphere protease cleavage assay, flow cytometry; 720 tested, under 10 active; shares compounds with BoNT F protease; inhibition, % at 10 µM; AID 602140; call rule not given here
Anthrax LF CP1 = Bacillus anthracis lethal factor protease inhibition. shares compounds with BoNT F protease. multiplex microsphere protease cleavage assay, LF. inhibition, % at 10 µM. 720 tested, under 10 active. AID 602142; call rule not given here
Numbers without * were called inactive; ? = inconclusive. The list is not random: actives were taken first. Their share in the collection is about 3.5%. Unless noted, no stated cut-off is given here; in the data, active means inhibition above about 30%; inconclusive means no clear call, values can overlap the other calls; inactive means below that.

SMILES	BoNT-A LC inh2	BoNT F protease	Anthrax LF prot	Autofluor counter	others
Cc1cc(C)nc(N2CCCC(C(=O)Nc3nnc(C)s3)C2)n1 (stereo not drawn)	0	9	-2	7621
COc1ccc(-c2nnc(OC)c3ccccc23)cc1	3	37*	7	4236	BoNT-A LC CP1=0;BoNTF LC inh 1=-2;Anthrax LF CP1=-4
COC(=O)CN(c1ccccc1)S(=O)(=O)c1ccccc1	-2	-23	-4	6968
O=C(Nc1ccccc1O)c1cccc(S(=O)(=O)Nc2ccccc2O)c1	0	-9	4	6544	BoNT-A LC CP1=-2;BoNTF LC inh 1=-21;Anthrax LF CP1=-2
COc1ccc(CNC(=O)c2cccc(NC(=O)c3ccccc3)c2)cc1	4	40*	0	2804	BoNT-A LC CP1=0;BoNTF LC inh 1=-7;Anthrax LF CP1=-2
CC(C)CCn1c(-c2nonc2N)nc2ccccc21	1	32	-7	3532	BoNT-A LC CP1=-1;BoNTF LC inh 1=-4;Anthrax LF CP1=-2
Brc1ccc(-c2ncc3ccccn23)cc1	2	-2	9	3322	BoNT-A LC CP1=0;BoNTF LC inh 1=-4;Anthrax LF CP1=-2
COc1cc(/C=C2\C(=N)N3N=C(S(C)(=O)=O)SC3=NC2=O)cc(OC)c1OCCOc1ccccc1C	0	?	-9	3773
Cc1ccc(N(CC(=O)NCc2ccccc2)S(=O)(=O)c2c(C)noc2C)cc1	1	5	0	5204
Cc1ccc(OCCOCCNC(C)C)c(Br)c1	0	-6	1	2340
N#Cc1ccc(-c2ccco2)nc1SCC(=O)c1ccc(Cl)cc1	55*	?	41*	3776	BoNT-A LC CP1=18;BoNTF LC inh 1=-3;Anthrax LF CP1=12
COc1ccc(Cl)cc1NC(=O)C1CC(c2c(F)cccc2Cl)=NO1 (stereo not drawn)	1	37*	-4	3506	BoNT-A LC CP1=0;BoNTF LC inh 1=-5;Anthrax LF CP1=-1
CC(=O)N1CCN(S(=O)(=O)c2cccc(C(=O)OCC(=O)N(CCC#N)c3ccc(F)cc3)c2)CC1	-2	-10	-1	4786
CCSc1nnc(-c2sc3nnc(-c4ccccc4)c(-c4ccccc4)c3c2N)o1	80*	52*	56*	5874	BoNT-A LC CP1=86*;BoNTF LC inh 1=27;Anthrax LF CP1=40*
CC(C)OC(=O)CC1C(=O)NCCN1C(=S)NC(=O)c1ccccc1 (stereo not drawn)	2	35*	-3	2567	BoNT-A LC CP1=-1;BoNTF LC inh 1=-4;Anthrax LF CP1=-5
CC(=O)c1cc(NC(=O)c2ccc(C)cc2)c(=O)oc1/C=C/N(C)C	0	-9	-5	4103
O=C(CSCc1ccc([N+](=O)[O-])cc1)Nc1ccccc1C(=O)O	-2	6	-4	4193
CCCCOCCCNC(=O)N[C@H](C(=O)O)C(C)CC (stereo partly drawn)	-1	-5	-2	4597
Cc1cccc(NC(=O)c2cccc(S(=O)(=O)Nc3ccccc3C(=O)O)c2)c1	-3	-48	-7	3303	BoNT-A LC CP1=1;BoNTF LC inh 1=-6;Anthrax LF CP1=-2
COc1ccc(CCNC(=O)C2CCCN(c3nc4ccccc4s3)C2)cc1OC (stereo not drawn)	3	11	-3	3418
Cc1cc(C)n2nc(C(=O)Nc3c(C)nn(Cc4ccc(F)cc4)c3C)cc2n1	-1	4	-3	4003	BoNT-A LC CP1=-2;BoNTF LC inh 1=2;Anthrax LF CP1=1
CCC(C)(C)n1nnnc1C(C(C)C)N(Cc1ccco1)Cc1cc2cc3c(cc2[nH]c1=O)OCO3 (stereo not drawn)	33*	38*	-17	10857	BoNT-A LC CP1=0;BoNTF LC inh 1=1;Anthrax LF CP1=-7
Cc1ccc(OCCNC(=O)c2ccccc2O)cc1	-1	36*	12	4460	BoNT-A LC CP1=-1;BoNTF LC inh 1=-11;Anthrax LF CP1=-3
Cc1ccc(C)c2[nH]c(=O)c(C(c3nnnn3C3CCCC3)N3CCOCC3)cc12 (stereo not drawn)	-3	-4	-1	25756*	BoNT-A LC CP1=0;BoNTF LC inh 1=-1;Anthrax LF CP1=-1
Cc1ccc2nc(SCC(=O)O)nc(C)c2c1	3	40*	7	4380	BoNT-A LC CP1=-1;BoNTF LC inh 1=-6;Anthrax LF CP1=-4
SMILES	BoNT-A LC inh2	BoNT F protease	Anthrax LF prot	Autofluor counter	others
CCOC(=O)C1CCN(C(c2cc3c(C)ccc(C)c3[nH]c2=O)c2nnnn2C2CCCCC2)CC1 (stereo not drawn)	15	109*	10	38836*	BoNT-A LC CP1=1;BoNTF LC inh 1=-3;Anthrax LF CP1=0
CCCCCn1c(=O)c(C(=O)Nc2ncccc2C)c(O)c2ccccc21	-5	38*	-1	4119	BoNT-A LC CP1=0;BoNTF LC inh 1=-7;Anthrax LF CP1=-4
Cc1cc2cc(CNC(=O)CC(C)C)ccc2n1C	31*	13	34*	17533*	BoNT-A LC CP1=0;BoNTF LC inh 1=-7;Anthrax LF CP1=-2
CCC(=O)Nc1nnc(S(=O)(=O)N(C)c2cc(C)cc(C)c2)s1	-2	42*	8	3945	BoNT-A LC CP1=1;BoNTF LC inh 1=1;Anthrax LF CP1=1
CCc1ccc(-c2cc(C(F)(F)F)n3nc(C(=O)Nc4cnn(Cc5ccccc5C)c4)cc3n2)s1	4	10	2	10727	BoNT-A LC CP1=2;BoNTF LC inh 1=0;Anthrax LF CP1=-4
O=C(NCCCNC(=O)c1cc(Cl)ccc1Cl)c1ccccn1	-3	25	3	2960
COc1ccc(NC(=O)NNC(=O)C(C)Oc2ccc3ccccc3c2)cc1OC (stereo not drawn)	-20	-39	-6	12568
CCN1CCN(CCNC(=O)CCCCCn2c(=O)[nH]c3cc(C(=O)OC)ccc3c2=O)CC1	-2	-3	-2	23054*
